# Source: PubChem BioAssay
# WRN helicase inh: qHTS for Inhibitors of WRN Helicase. Bifunctional 3'-5' exonuclease/ATP-dependent helicase WRN (Homo sapiens), Q14191. WRN helicase unwinding, fluorescent forked duplex, kinetic. Potency, µM (top dose mostly 114 µM), for the others: at the top dose activity change, negative = inhibition, most hits filed as inhibitors. 0.46% of 360,000 active. AID 651768, 2012; further: potency means the concentration at half of the fitted maximal effect; nearly all actives have a fitted effect of over 55% in size
#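 WRN at 20 nM final preincubated with compound 15 min at room temperature; reaction started with 100 nM fluorophore/quencher forked duplex oligonucleotide and 2 mM ATP final. Unwinding followed kinetically by red fluorescence (ex 525, em 598 nm).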
# USP2a inh: qHTS Assay for Inhibitors of Ubiquitin-specific Protease USP2a Using CHOP2 as the Reporter; USP2 core, Ub-CHOP2 coupled fluorogenic reporter, 485/531; Potency, µM (highest dose often 38.3 µM), for the others: top-dose activity change, negative = inhibition, actives largely listed as inhibitors; 0.01% of 330,000 active;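 further: potency means the concentration at half of the fitted maximal effect; plate controls were DMSO wells for no effect and full inhibition by NEM control for full effect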
#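 Cell-free coupled assay: 10nM USP2 core preincubated 30min RT with compound in Tris-HCl pH 8.0/CaCl2/CHAPS buffer, then 25nM Ub-CHOP2 and 25nM reporter substrate; fluorescence (Ex 485/Em 531) read after 60min RT, normalized to NEM inhibition, concentration-response curves fitted.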
# USP1-UAF1 inh: Inhibitors of USP1/UAF1: Primary Screen. Potency, µM (doses to about 57.1 µM), without a hit: at the highest dose activity change, negative = inhibition, most hits filed as inhibitors. 0.23% of 390,000 active. recombinant USP1/UAF1, Ub-Rhodamine cleavage fluorescence. AID 743255, 2014; further: potency means the concentration at half of the fitted maximal effect; nearly all actives have a fitted effect of over 60% in size
# Target sequence (O94782 whole entry, looked up): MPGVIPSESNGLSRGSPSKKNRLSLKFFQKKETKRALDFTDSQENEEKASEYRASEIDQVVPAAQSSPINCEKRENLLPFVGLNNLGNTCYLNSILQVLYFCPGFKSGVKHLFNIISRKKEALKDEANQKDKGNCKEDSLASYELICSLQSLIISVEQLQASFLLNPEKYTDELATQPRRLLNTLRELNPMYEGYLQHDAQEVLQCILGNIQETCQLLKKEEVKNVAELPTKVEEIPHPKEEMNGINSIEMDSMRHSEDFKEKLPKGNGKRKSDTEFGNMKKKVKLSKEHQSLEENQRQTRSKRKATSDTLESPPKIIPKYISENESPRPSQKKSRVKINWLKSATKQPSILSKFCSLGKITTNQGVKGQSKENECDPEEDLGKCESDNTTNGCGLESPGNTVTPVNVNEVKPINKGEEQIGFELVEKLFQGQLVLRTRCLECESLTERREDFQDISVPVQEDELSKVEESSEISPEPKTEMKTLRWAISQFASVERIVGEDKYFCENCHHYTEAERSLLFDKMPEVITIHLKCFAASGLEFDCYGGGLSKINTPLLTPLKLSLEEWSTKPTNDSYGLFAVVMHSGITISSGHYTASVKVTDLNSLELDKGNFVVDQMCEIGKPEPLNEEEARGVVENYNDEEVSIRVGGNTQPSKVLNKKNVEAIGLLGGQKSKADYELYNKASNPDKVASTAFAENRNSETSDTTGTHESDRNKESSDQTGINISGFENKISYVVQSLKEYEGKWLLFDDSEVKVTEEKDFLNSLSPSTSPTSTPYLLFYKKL
#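 1 nM enzyme complex + cpd, 15 min RT; start with Ub-Rho 150nM final; kinetic fluorescence ex 480/em 540, 6 reads q60 s. Buffer 50mM HEPES pH 7.8, 0.5mM EDTA, 0.1 mg/ml BSA, 1mM TCEP, 0.01% Tween-20.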
# PI5P4K alpha inh: qHTS for Inhibitors of phosphatidylinositol 5-phosphate 4-kinase (PI5P4K). PI5P4Kalpha enzyme, ADP-Glo luminescence, 60 min; hits give low values. max response, %. Phosphatidylinositol 5-phosphate 4-kinase type-2 alpha (Homo sapiens), P48426. 1.2% of 330,000 active; active means max response of -50% or lower; inconclusive means between -30% and -50%; inactive means -30% or higher; further: value at the top dose of about 77 µM
#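 Luminescence from ADP-Glo served as readout of PI5P4Kalpha activity in a qHTS format. Reaction: enzyme, substrate, compound, ATP at 5 microM final, 60 min at RT.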
# PLK1 PBD inh: qHTS for Inhibitors of PLK1-PDB (polo-like kinase 1 - polo-box domain): Primary Screen; Plk1 PBD binding of FITC phosphopeptide, fluorescence polarization; 2.8% of 360,000 active; Potency, µM, for inactives: max response, negative = inhibition, actives largely listed as inhibitors; further: potency means the concentration at half of the fitted maximal effect; series mostly up to about 57 µM; nearly all actives have a fitted effect of over 65% in size
# * marks the source's active call; other numbers are inactive results; u = inconclusive; x = no result given; [ ] = another dose, or the depositor's remark. Rows were chosen to be rich in hits. Some 3.3% of all compounds tested hit in one or more screens of this group. Unless noted, the call rests on the fitted dose curve; in most records, active means well fitted curve in the direction sought with a large enough effect; inconclusive means small, poorly fitted or top-dose-only effect, or another doubt; inactive means no such curve, though single readings can be large; an effect the other way counts as inactive or inconclusive. Unless noted, on the % scale 0 is the no-effect control and ±100 the full control effect.
SMILES,WRN helicase inh,USP2a inh,USP1-UAF1 inh,PI5P4K alpha inh,PLK1 PBD inh
CC1=C(C(=O)Nc2ccccc2F)C(c2cccs2)C2=C(CCCC2=O)N1 (centres undefined),7.4%,-0.5%,-12.2%,1.3,23.8µM*
CCCCCCCCSc1nnc2[nH]c(=O)cc(N)n12,u,7.1%,2.4%,-50.5*,3.36µM*
Cn1ccc(=S)c2ccccc21,u,0.3%,-11.9%,-73.1*,11.9µM*
Cc1ccc(CNC(=O)Cn2c3ncccc3c(=O)n2-c2ccccc2)cc1,x,x,-12.9%,x,x
O=C(NCc1ccccc1Cl)c1ccc2c(c1)ncn2-c1cccc(F)c1,x,x,-1.0%,x,x
COc1ccc(NC(=O)c2c(NCc3ccc(N(C)C)cc3)sc3c2CCC3)cc1,x,x,-19.9%,x,x
COC(=O)c1ccccc1NC(=O)c1sc(=S)n(C)c1N,-16.4%,1.8%,2.7%,-18.5,5.97µM*
O=c1c(S(=O)(=O)c2ccccc2)cn(Cc2ccc(F)cc2)c2cc(N3CCCCC3)c(F)cc12,x,x,-12.5%,x,x
COc1ccc(C)cc1NC(=O)c1cc2c(=O)n(Cc3cccnc3)ccc2nc1C,x,x,-17.4%,x,x
C=CC1=C2C=C(C3CC3)N(C3CC3)C=C2C(=O)C(C)(OC(=O)c2ccco2)C1=O (centres undefined),1.5%,x,u,-0.1,u
CC(=O)Nc1sc2c(c1C(=O)N1CCOCC1)CCCCC2,-7.9%,0.4%,6.5%,-2.4,u
Cc1ccc(C(=O)NCC(=O)OCc2nnc(-c3ccc([N+](=O)[O-])cc3)o2)s1,-10.5%,1.2%,-19.7%,-61.8*,-5.6%
COc1cccc(C(=O)N(Cc2ccc(N(C)C)cc2)Cc2ccco2)c1,x,x,-38.2%,x,x
CC1=NN(c2ccccc2)C(=O)C1=Cc1ccccc1,u,x,-23.8%,1.8,4.74µM*
CCOC(=O)C(C)Sc1nc(=O)n2ccccc2n1 (centres undefined),5.2%[57.1 µM],-4.2%,-4.8%,-8.7,23.8µM*
O=C(C1CCN(S(=O)(=O)Cc2ccccc2)CC1)N1CCN(c2cccc(C(F)(F)F)c2)CC1,x,x,-11.1%,x,x
COc1ccc(Nc2nc3ccccc3c(=O)[nH]2)cc1,-2.1%,-11.9%,-17.6%,-27.6,23.8µM*
COc1ccc(CCNC(=O)CC(Cc2ccc(C)cc2)C(=O)O)cc1OC (centres undefined),-2.9%,3.0%,-17.6%,-2.0,23.8µM*
CC(=O)N1c2ccc(S(=O)(=O)NCC3CCC(C(=O)Nc4cccc(F)c4)CC3)cc2CC1C (centres undefined),x,x,4.2%,x,x
CN(C)S(=O)(=O)c1cccc(COc2cccnc2[N+](=O)[O-])c1,5.5%,2.6%,-11.8%,1.6,29.9µM*
Brc1ccc(C2=Nn3c(Cn4nnc5ccccc54)nnc3SC2)cc1,3.4%,0.5%,-6.4%,-4.1,11.9µM*
Cc1cc(C)n2nc(CNC(=O)c3ccc(Cl)cc3)nc2n1,x,x,6.1%,x,x
CCCSc1nc2c(c(=O)[nH]c(=O)n2C)n1Cc1ccc(C)cc1,-5.2%,6.7%,-14.5%,0.4,-9.1%
CN1c2ccsc2/C(=N/Nc2ccc(F)cc2)CS1(=O)=O,u,0.2%,u,u,26.7µM*
C1COCCNCCOCCOCCOCCN1,-12.2%,2.2%,1.7%,0.8,-2.0%
O=C(CCCCn1c(=O)c2ccccc2n(Cc2cccc(F)c2)c1=O)NCCc1ccccc1,x,x,-3.3%,x,x
O=C(Cn1c(=O)n(Cc2ccco2)c(=O)c2ccccc21)Nc1cccc(F)c1,x,x,-26.6%,x,x
O=S(=O)(c1ccc(F)cc1)N(Cc1nc(-c2ccc(Cl)cc2)no1)C1CCCCC1,x,x,-21.4%,x,x
O=C(Nc1cccc([N+](=O)[O-])c1)c1ccc2nc(N3C(=O)CCC3=O)sc2c1,44.7µM*,-2.0%,-19.4%,u,-23.8%
Nc1cc(N)nc(SCc2cc(=O)oc3cc4c(cc23)CCC4)n1,5.5%,-0.4%,-9.3%,-22.1,26.7µM*
